Laboratory results published in PubChem BioAssay (NCI).
“And” between values parts separate entries of the source, which are not always exact repeats. Equal entries are not always repeated. About 83,000 compounds went through this panel and 20% of them were active in at least one assay; those are over-represented in the sample as a whole.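 Activity criterion: percent growth below 10, measured after cells in 96-well plates were exposed to a single compound concentration for 48 hours.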 The source made the active and inactive calls.

These molecules were tested on SK-MEL-5 melanoma (assay: NCI-60 one-dose screen, 48 h (100 = growth as untreated, 0 = no growth, -100 = all killed)). Details: 10 µM.
Method: Growth inhibition of the SK-MEL-5 human tumor cell line is measured as a screen for anti-cancer activity. Cells are grown in 96 well plates and exposed to the test compound for 48 hours. Compounds are tested at a single concentration, which is 10^-5 M for most compounds. The reported endpoint is percent growth (GI% or GIPRCNT), where numbers from 0 - 100% represent growth inhibition, and numbers from -100% - 0 represent cell death. For example, a value of 40 represents 60% growth inhibition. A value of 0 means no net growth occurred over the course of the experiment. A value of -40 indicates 40% of cells at the beginning of the experiment died by the end of the experiment. A value of -100 means all cells are dead at the end of the experiment.
NCI-60 Human Tumor Cell Lines Screen was performed using the standard one-dose NCI protocol, which is described in more detail at https://dtp.cancer.gov/discovery_development/nci-60/default.htm.
Compounds with GIPRCNT values below 10 were considered active. Activity score was based on GIPRCNT using the following formula: […]
Score is 0 for GIPRCNT values of 100 or above, 50 for GIPRCNT values of 0, and 100 for GIPRCNT values of -100.

| SMILES | growth |
| --- | --- |
| O=C(Nc1cccc(Br)c1)Oc1cccc2cccnc12 | 101% (inactive) |
| COc1ccc(-c2cscc2N)cc1 | 48.8% (inactive) |
| O=C(Nc1c(Cl)cccc1Cl)Oc1cccc2cccnc12 | 55.9% (inactive) |

Same assay, conditions: 10 µM unless noted

| SMILES | growth |
| --- | --- |
| N[C@H](C(=O)O)[C@@H]1CC(Cl)=NO1 | 11.4% [20 µM] (inactive) |
| O=C(Nc1ccccc1)Oc1c(Cl)c(Cl)c(Cl)c(Cl)c1Cl | 101% (inactive) and 96.1% (inactive) |
| CCCCCCCCCCCCCCCCOP(=O)([O-])OCC[N+](C)(C)C | 59.1% (inactive) |
| Oc1c(Cl)c2ccccc2c2ccccc12 | 101% (inactive) |
| COc1cc(NS(C)(=O)=O)ccc1Nc1c2ccccc2nc2ccccc12 | 3.48% [2.5 µM] (active) |
| C=CCOc1ccc(N=NC(C#N)C#N)cc1 | 91.8% (inactive) |
| CCC(=O)Sc1ccccc1C(=O)Nc1ccc(Cl)cc1 | 25.2% (inactive) |
| CC(=O)C(=Cc1ccc(C=C(C(C)=O)C(C)=O)cc1)C(C)=O | 72.8% (inactive) |
| O=[N+]([O-])c1ccc2c(N=Nc3ccc4ccccc4c3O)c(O)cc(S(=O)(=O)O)c2c1 | 85% (inactive) |
| Cc1cc(C(C)(CC(C)C)c2ccc(O)c(C)c2)ccc1O | 97.5% (inactive) |
| COC(=O)[C@@]12OC[C@]34[C@H]([C@@H](O)[C@@H]1O)[C@@]1(C)[C@H](O)C(=O)C=C(C)[C@@H]1C[C@H]3OC(=O)C(OC(C)=O)[C@@H]24 (stereo not given in full) | -76.9% (active) |
| Cn1c2ccccc2c2nnc(N/N=C/c3ccccn3)nc21 | -44.1% (active) |
| C/C=C1\SC(=S)NC1=O | 99.8% (inactive) |
| CCC(CC)COC(=O)c1ccc(O)c(O)c1 | 83.3% (inactive) |
| CCCCCCCCCCCCCCCC[N+](C)(CCO)Cc1cnc[nH]1 (stereo not given) | -99.8% (active) |
| O=C(CC1(O)C(=O)Nc2c(Cl)ccc(Cl)c21)c1ccc(Cl)cc1Cl (stereo not given) | 100% (inactive) |
| NC(=S)N/N=C\c1nccc2c(C(F)(F)C(F)(F)C(F)(F)F)cccc12 | -54.7% (active) |

| SMILES | growth |
| --- | --- |
| Cc1c2ccccc2c(C)c2c1ccc1ccccc12 | 93.1% (inactive) |
| O=C(/C=C\c1cc(Br)ccc1O)/C=C/c1cc(Br)ccc1O | -87.5% (active) |
| CCN(CC)CCOc1ccc(-c2nc3cc(Cl)ccc3s2)cc1 | -38.5% (active) |
| CCCCCC(CCCCC)C(=O)O | 117% (inactive) |
| O=C1c2ccccc2C(=O)c2sc(Nc3cccc(Cl)c3)nc21 | -82.6% (active) |
| COc1cc(/C=C/C(C)=O)ccc1O | 97% (inactive) and 113% (inactive) |
| O=C1c2ccccc2C(=O)c2sc(Nc3ccc(Cl)cc3)nc21 | 13% (inactive) |
| COC(=O)Nc1nc2ccc(C(=O)c3ccccc3)cc2[nH]1 | 8.39% (active) and 4.91% (active) and -9.41% (active) |
| CC1OC2CC(=O)OC2C2=C1C(=O)c1c(O)cccc1C2=O (stereo not given) | -100% (active) |
| CC1SC(=S)N(c2ccc(Cl)cc2)C1=O (stereo not given) | 94.6% (inactive) and 93.6% (inactive) |
| CCCCCCCCCCCCCCCCN(CC)CC | -97.7% (active) |
| O=C(/C=C/c1cccc(Cl)c1)c1ccccc1 | 94% (inactive) and 93.4% (inactive) |
| Oc1c(Br)cc(Cl)cc1C(c1cc(Cl)cc(Br)c1O)C(Cl)(Cl)Cl | -64.6% (active) |
| CCC(c1cccc(O)c1)C(CC)c1cccc(O)c1 (stereo not given) | 32.3% (inactive) |
| S=C(N/N=C/c1ccccn1)Nc1ccccn1 | -22.2% (active) |
| Cc1ccc(NS(=O)(=O)c2ccc(C)cc2)cc1 | 97.8% (inactive) and 95.3% (inactive) |
| Nc1nc(N)c2c(ccc3c2ccn3Cc2cccc([N+](=O)[O-])c2)n1 | -98% (active) |

Same assay, conditions: 100 µM

| SMILES | growth |
| --- | --- |
| O=C(Nc1cccc(Br)c1)Oc1cccc2cccnc12 | 2.15% (active) |
| COc1ccc(-c2cscc2N)cc1 | 33.1% (inactive) |
| O=C(Nc1c(Cl)cccc1Cl)Oc1cccc2cccnc12 | 14.4% (inactive) |
